Laboratory results reported in PubChem BioAssay (NCATS).
Records with an inconclusive call do not appear. A number with no mark means an inactive call. Calls of active or inactive are those of the source. The call rests on the fitted dose curve; in most records, active means well fitted cell-killing curve with a large enough effect; inconclusive means small, poorly fitted or top-dose-only effect, or effect the other way; inactive means no such curve, though single readings can be large or run the other way.

Assay: Quantitative High-Throughput drug screen in 47 multiple myeloma cell lines against the NCATS MIPE library collection: OCIMY5_PLB cell viability assay (AID 1918988); further: nearly all actives have a fitted effect of over 65% in size
Conditions: OCI-MY5 myeloma viability, ATP luminescence, 48 h; series mostly up to 45.8 µM; viability, % of control: at the top concentration
Description: PI: Beverly A. Mock Ph.D.
Laboratory of Cancer Biology and Genetics,
Center for Cancer Research, National Cancer Institute,
National Institute of Health, Bethesda, Maryland
Drug resistance and disease progression are common in multiple myeloma (MM) patients, underscoring the need for new therapeutic combinations. […] We hypothesized that effective combinations would reduce MYC expression and enhance p16 activity. […] These preclinical data identify potentially useful drug combinations for evaluation in drug-resistant MM and reveal potential mechanisms of combined drug sensitivity.
Described herein is the primary MIPE qHTS used to cherrypick compounds. Validated compounds were then further tested for potential synergistic activiy.
[1] Peat TJ, Gaikwad SM, Dubois W, Gyabaah-Kessie N, Zhang S, Gorjifard S, Phyo Z, Andres M, Hughitt VK, Simpson RM, Miller MA, Girvin AT, Taylor A, Williams D, D'Antonio N, Zhang Y, Rajagopalan A, Flietner E, Wilson K, Zhang X, Shinn P, Klumpp-Thomas C, McKnight C, Itkin Z, Chen L, Kazandijian D, Zhang J, Michalowski AM, Simmons JK, Keats J, Thomas CJ, Mock BA. Drug combinations identified by high-throughput screening promote cell cycle transition and upregulate Smad pathways in myeloma. Cancer Lett. 2023 Aug 1;568:216284. doi: 10.1016/j.canlet.2023.216284. Epub 2023 Jun 24. PMID: 37356470; PMCID: PMC10408729.
SEQUENCE No. (e.g., 1, 2, 3, etc.); […] (e.g., Cells, Incubation, Reagent, etc.); VALUE and DESCRIPTION.
1; Cells; 5 uL; white, solid bottom 1536-well Greiner assay plate.
2; Compounds; 23 nL; Kalypsis pin tool (Wako USA) equipped with a 1536-well pin head to transfer to the assay plates.
3; Incubation; 48 hours; 37C incubation.
4; Reagent;5uL; CellTiter Glo (Promega).
5; Detector; 425V; Luminescence; Viewlux PerkinElmer.
NOTES (numbers refer to Sequence numbers above)
1. The cell-based screening methods employed in this study were like those previously published. Briefly, the corresponding myeloma cell lines were screened in 1,536-well plates with 500 cells, 5-uL per well for inhibition of cell viability (assessed by measuring ATP levels with CellTiterGlo).
2. NCATS MIPE 4.0 library of approved and investigational drugs were added using the Kalypsis pin tool. Wells treated with DMSO only for 100% viability and media only for 0% viability were used as controls.
3. The assay plates were covered and incubated for 48 hours in a 37C, 5% CO2 incubator with controlled humidity.
4. After 48 hours, CellTilter-GloTM luminescent substrate mix (Promega) reagent was added to the assay plate and plates we incubated for 5 min at room temperature.
5. Signal was measured as median relative luminescence units on a ViewLux (PerkinElmer) multiplate reader.
[1] Heske CM, Davis MI, Baumgart JT, Wilson K, Gormally MV, Chen L, Zhang X, Ceribelli M, Duveau DY, Guha R, Ferrer M, Arnaldez FI, Ji J, Tran HL, Zhang Y, Mendoza A, Helman LJ, Thomas CJ. Matrix Screen Identifies Synergistic Combination of PARP Inhibitors and Nicotinamide Phosphoribosyltransferase (NAMPT) Inhibitors in Ewing Sarcoma. Clin Cancer Res. 2017 Dec 1;23(23):7301-7311. doi: 10.1158/1078-0432.CCR-17-1121. Epub 2017 Sep 12. PMID: 28899971; PMCID: PMC6636827.
Potency means the concentration at half of the fitted maximal effect.

Structure (SMILES)	viability, % of control	Potency
Cc1ccccc1N1C(=O)c2cc(S(N)(=O)=O)c(Cl)cc2NC1C (stereo not given)	152%	–
CN(C)CCCN1c2ccccc2CCc2ccc(Cl)cc21	–	0.418 µM (active)
OCCN(CCO)c1nc(N2CCCCC2)c2nc(N(CCO)CCO)nc(N3CCCCC3)c2n1	–	23.5 µM (active)
COC(=O)Nc1nc2ccc(C(=O)c3cccs3)cc2[nH]1	–	0.0021 µM (active)
NC12CC3CC(CC(C3)C1)C2	–	0.0026 µM (active)
O=C(CCCN1CCC(O)(c2ccc(Cl)cc2)CC1)c1ccc(F)cc1	–	18.7 µM (active)
CCOC(=O)C(C)(C)Oc1ccc(Cl)cc1	186%	–
Clc1ccc2c(c1)C(N1CCNCC1)=Nc1ccccc1O2	–	20.9 µM (active)
CC(C(=O)O)c1cccc(C(=O)c2ccccc2)c1 (stereo not given)	–	20.9 µM (active)
CCOC(=O)c1ncn2c1CN(C)C(=O)c1cc(F)ccc1-2	–	20.9 µM (active)
CN(C)C(=O)C(CCN1CCC(O)(c2ccc(Cl)cc2)CC1)(c1ccccc1)c1ccccc1	–	16.6 µM (active)
CN1CCC(=C2c3ccccc3CC(=O)c3sccc32)CC1	–	23.5 µM (active)
O=C(c1ccc(OCCN2CCCCC2)cc1)c1c(-c2ccc(O)cc2)sc2cc(O)ccc12	–	18.7 µM (active)
Nc1c2c(nc3ccccc13)CCCC2	–	23.5 µM (active)
CC(C)C(=O)Nc1ccc([N+](=O)[O-])c(C(F)(F)F)c1	–	1.48 µM (active)
CS(=O)(=O)Nc1ccc([N+](=O)[O-])cc1Oc1ccccc1	–	11.8 µM (active)
CC(COc1ccccc1)N(CCCl)Cc1ccccc1 (stereo not given)	–	26.4 µM (active)
CN1CCN(CCCN2c3ccccc3Sc3ccc(Cl)cc32)CC1	–	26.4 µM (active)
CC(=O)OCC(CCn1cnc2cnc(N)nc21)COC(C)=O	160%	–
C[C@H]1c2cccc(O)c2C(O)=C2C(=O)[C@]3(O)C(O)=C(C(N)=O)C(=O)[C@@H](N(C)C)[C@@H]3[C@@H](O)[C@@H]21	–	23.5 µM (active)

Structure (SMILES)	viability, % of control	Potency
O=C(c1ccc(F)cc1)C1CCN(CCn2c(=O)[nH]c3ccccc3c2=O)CC1	–	26.4 µM (active)
O=C1Cc2cc(CCN3CCN(c4nsc5ccccc45)CC3)c(Cl)cc2N1	–	37.2 µM (active)
CC(C)NCC(O)c1ccc(O)c(O)c1 (stereo not given)	–	5.26 µM (active)
CN1CCN2c3ccccc3Cc3ccccc3C2C1 (stereo not given)	–	23.5 µM (active)
CS(=O)(=O)CCNCc1ccc(-c2ccc3ncnc(Nc4ccc(OCc5cccc(F)c5)c(Cl)c4)c3c2)o1	–	0.0743 µM (active)
O=C1N(c2ccccc2)c2ccccc2C1(Cc1ccncc1)Cc1ccncc1	–	37.2 µM (active)
CC[C@@]1(O)C(=O)OCc2c1cc1n(c2=O)Cc2cc3c(CN(C)C)c(O)ccc3nc2-1	–	5.9 µM (active)
CCCCc1oc2ccccc2c1C(=O)c1cc(I)c(OCCN(CC)CC)c(I)c1	–	16.6 µM (active)
O=C(Nc1ccc([N+](=O)[O-])cc1Cl)c1cc(Cl)ccc1O	–	1.66 µM (active)
O=C(C1CCCCC1)N1CC(=O)N2CCc3ccccc3C2C1 (stereo not given)	184%	–
Nc1nnc(-c2cccc(Cl)c2Cl)c(N)n1	190%	–
CN1C(C(=O)Nc2ccccn2)=C(O)c2ccccc2S1(=O)=O	165%	–
CN1CCC(=C2c3ccccc3C=Cc3ccccc32)CC1	–	18.7 µM (active)
O=C1c2c(O)ccc(O)c2C(=O)c2c(NCCNCCO)ccc(NCCNCCO)c21	–	1.32 µM (active)
Cc1ccc(-c2cc(C(F)(F)F)nn2-c2ccc(S(N)(=O)=O)cc2)cc1	–	20.9 µM (active)
Nc1nc2c(ncn2COC(CO)CO)c(=O)[nH]1	–	20.9 µM (active)
C[C@@H]1CC(=O)NN=C1c1ccc(NN=C(C#N)C#N)cc1	–	18.7 µM (active)
CC(C)Cc1ccc(C(C)C(=O)O)cc1 (stereo not given)	158% [at 23.2 µM]	–
OCCN1CCN(CCCN2c3ccccc3Sc3ccc(C(F)(F)F)cc32)CC1	–	20.9 µM (active)
COc1ccccc1OCCNCC(O)COc1cccc2[nH]c3ccccc3c12 (stereo not given)	–	18.7 µM (active)
